# Experiments:
# Conditions in all cases: concentration: 1 μM, replicates: in singlicate; n = 1
# DDR2 = system: DDR2
# DLK = system: T1, DLK
# T1 construct: gene MAP3K12
# DMPK2 = system: T2, DMPK2
# T2 construct: gene CDC42BPG
# DMPK = system: DMPK
# DRAK1 = system: T3, DRAK1
# T3 construct: gene STK17A
# DRAK2 = system: T4, DRAK2
# T4 construct: gene STK17B
# DYRK1A = system: DYRK1A
# DYRK1B = system: DYRK1B
# DYRK2 = system: DYRK2
# EGFR = system: EGFR
# 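Also: KINOMEscan kinase panel screen.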
SMILES,%Inh (DDR2),%Inh (DLK),%Inh (DMPK2),%Inh (DMPK),%Inh (DRAK1),%Inh (DRAK2),%Inh (DYRK1A),%Inh (DYRK1B),%Inh (DYRK2),%Inh (EGFR)
FC(F)(F)c1ccc(-c2nn3ncccc3c2-c2ccnc(Nc3cccc(C(F)(F)F)c3)n2)cc1 [GW828205],25%,7%,0%,7%,0%,18%,0%,41%,31%,11%
COc1ccc(Nc2nccc(N3CCC(NC(=O)c4cccc(NC(C)=O)c4)C3)n2)cc1 (stereo not drawn) [GSK1379732],41%,33%,0%,13%,24%,0%,8%,87%,7%,16%
COc1ccc(NC(=O)c2ccc(-c3cc(-c4nnc(C)o4)ccc3C)cc2)cc1 [GW595885],9%,18%,0%,0%,0%,0%,20%,0%,4%,14%
Oc1ccc2ncnc(Nc3ccc(OCc4ccccc4)cc3)c2c1 [GI262866],7%,11%,0%,0%,0%,0%,16%,0%,18%,100%
CCCc1ccc(S(=O)(=O)NC2CCN(c3ccnc(Nc4ccc(OC)cc4)n3)C2)cc1 (stereo not drawn) [GSK1379737],34%,28%,94.7%,0%,0%,0%,19%,8%,0%,32%
Clc1cccc(-c2nc(Nc3ccncc3)c3ccccc3n2)c1 [GW873004],32%,0%,84%,4%,0%,10%,12%,57%,7%,10%
Cl.Cn1ccc(-c2cccc(Nc3ccnc4cc(-c5nccs5)ccc34)c2)n1 [GW525701],33%,37%,0%,0%,8%,10%,12%,16%,0%,11%
CCc1nc(-c2cccc(C)c2)c(-c2ccnc(NC(=O)c3ccccc3)c2)s1,1%,6%,8%,0%,0%,0%,18%,50%,10%,24%
Cc1ccc(C)c(NC(=O)NCCNc2ccnc(Nc3ccc(F)cc3)n2)c1 [GSK1379878],15%,38%,0%,0%,5%,3%,0%,1%,3%,10%
FC(F)(F)c1ccc(-c2cc(-c3c[nH]nc3-c3ccccn3)ccn2)cc1 [GW599550],17%,41%,0%,4%,10%,0%,10%,23%,0%,18%
CC(C)(C)c1ccc(-n2cnc3c(N)ncnc32)cc1 [SKF-97263],13%,0%,0%,0%,85%,5%,15%,21%,3%,38%
Clc1cc(Nc2ncnc3cc[nH]c23)ccc1OCc1ccccn1,0%,40%,0%,9%,48%,20%,0%,17%,17%,99.9%
Fc1cccc(COc2ccc(Nc3ncnc4cc[nH]c34)cc2Cl)c1,0%,0%,16%,1%,55%,6%,8%,25%,22%,100%
Cl.c1ccc(Cn2ncc3cc(Nc4ncnc5ccccc45)ccc32)cc1 [GW273749],0%,12%,61%,0%,79%,0%,16%,8%,16%,100%
CNc1nccc(-c2c(-c3ccc(F)cc3)ncn2C2CCN(C)CC2)n1 [SB-222903],58%,0%,21%,1%,0%,0%,0%,0%,0%,8%
